Assays:
Test in all cases: DAPPL (digital affinity profiling via proximity ligation, sequencing); 10 mM Tris-HCl pH 7.5, 50 mM NaCl, 1 mM DTT, 4% glycerol, room temperature, 30 min; GST-TFs on glutathione beads, 16-mer random dsDNA library, 0.1% formaldehyde crosslink after washing; high values mean tight binding
FLI1 = biological target: T1, FLI1 (Homo sapiens, UniProt Q01543 1-452); conditions: protein: recombinant; tags: N-terminal GST; dsDNA, one strand shown
T1 sequence: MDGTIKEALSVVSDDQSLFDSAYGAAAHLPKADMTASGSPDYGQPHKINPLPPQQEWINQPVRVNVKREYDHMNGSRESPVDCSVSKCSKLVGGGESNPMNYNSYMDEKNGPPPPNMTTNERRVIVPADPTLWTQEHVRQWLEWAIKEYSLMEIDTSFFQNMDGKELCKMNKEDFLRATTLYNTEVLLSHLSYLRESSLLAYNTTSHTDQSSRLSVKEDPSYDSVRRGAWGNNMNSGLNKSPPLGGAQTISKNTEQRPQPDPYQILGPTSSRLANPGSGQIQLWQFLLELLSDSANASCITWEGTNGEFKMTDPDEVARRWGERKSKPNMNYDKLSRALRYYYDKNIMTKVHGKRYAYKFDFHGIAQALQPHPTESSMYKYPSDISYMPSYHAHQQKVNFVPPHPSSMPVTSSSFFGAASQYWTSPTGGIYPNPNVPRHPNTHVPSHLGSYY
In short: (§1)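 Each value of binding signal is a hexamer's read frequency for a factor divided by the same hexamer's frequency in the tag-only sample. Barcoded, bead-captured GST fusions of human transcription factors made in yeast were pooled with that sample and incubated with 200 nmole of a random double-stranded 16-mer DNA library in Tris/NaCl/DTT/glycerol buffer at room temperature for 30 min. Washing, 0.1% formaldehyde crosslinking, proximity ligation, PCR and Illumina NextSeq500 sequencing followed.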

ELK1 = biological target: T2, ELK1 (Homo sapiens, UniProt P19419 1-428); conditions: protein: recombinant; tags: N-terminal GST; dsDNA, one strand shown
T2 sequence: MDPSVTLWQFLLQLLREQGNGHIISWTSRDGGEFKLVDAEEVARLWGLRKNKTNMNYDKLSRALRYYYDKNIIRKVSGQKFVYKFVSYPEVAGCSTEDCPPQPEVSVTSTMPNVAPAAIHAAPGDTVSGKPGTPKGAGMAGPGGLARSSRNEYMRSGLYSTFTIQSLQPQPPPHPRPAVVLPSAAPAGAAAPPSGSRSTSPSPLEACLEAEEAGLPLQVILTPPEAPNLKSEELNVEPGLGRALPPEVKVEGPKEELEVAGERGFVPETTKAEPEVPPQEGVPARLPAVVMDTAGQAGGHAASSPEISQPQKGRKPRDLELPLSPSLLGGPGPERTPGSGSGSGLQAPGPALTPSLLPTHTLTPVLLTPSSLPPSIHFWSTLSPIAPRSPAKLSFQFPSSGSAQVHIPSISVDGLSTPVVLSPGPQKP
In short: as §1

GABPA = biological target: T3, GABPA (Homo sapiens, UniProt Q06546 1-454); conditions: protein: recombinant; tags: N-terminal GST; dsDNA, one strand shown
T3 sequence: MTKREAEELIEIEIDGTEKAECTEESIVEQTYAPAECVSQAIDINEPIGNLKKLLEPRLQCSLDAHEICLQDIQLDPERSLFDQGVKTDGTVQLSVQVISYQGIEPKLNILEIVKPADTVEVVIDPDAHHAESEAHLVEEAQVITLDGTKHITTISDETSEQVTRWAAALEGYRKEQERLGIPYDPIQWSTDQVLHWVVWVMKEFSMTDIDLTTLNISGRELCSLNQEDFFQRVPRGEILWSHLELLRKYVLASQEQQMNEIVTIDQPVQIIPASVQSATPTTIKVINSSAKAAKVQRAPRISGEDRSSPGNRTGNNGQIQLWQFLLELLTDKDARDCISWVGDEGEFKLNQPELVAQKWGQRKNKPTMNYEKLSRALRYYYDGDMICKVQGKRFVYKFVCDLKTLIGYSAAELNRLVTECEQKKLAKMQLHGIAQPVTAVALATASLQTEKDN
In short: as §1

ERG = biological target: T4, ERG (Homo sapiens, UniProt P11308 1-479); conditions: protein: recombinant; tags: N-terminal GST; dsDNA, one strand shown
T4 sequence: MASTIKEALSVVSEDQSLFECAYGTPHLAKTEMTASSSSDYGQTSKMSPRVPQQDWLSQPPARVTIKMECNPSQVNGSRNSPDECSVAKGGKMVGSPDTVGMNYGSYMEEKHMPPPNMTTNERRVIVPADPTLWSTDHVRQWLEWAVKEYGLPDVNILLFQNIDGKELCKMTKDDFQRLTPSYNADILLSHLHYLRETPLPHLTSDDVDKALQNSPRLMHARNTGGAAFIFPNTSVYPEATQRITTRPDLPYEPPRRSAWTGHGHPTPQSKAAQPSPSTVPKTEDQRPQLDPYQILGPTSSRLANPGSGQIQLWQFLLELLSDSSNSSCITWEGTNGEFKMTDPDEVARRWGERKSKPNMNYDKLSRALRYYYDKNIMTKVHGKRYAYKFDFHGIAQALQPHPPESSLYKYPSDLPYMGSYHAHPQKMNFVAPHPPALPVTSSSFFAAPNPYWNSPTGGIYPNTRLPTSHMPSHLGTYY
In short: as §1

ELF1 = ELF1 (Homo sapiens, UniProt P32519 1-619); conditions: protein: recombinant; tags: N-terminal GST; dsDNA, one strand shown
Chain of ELF1 (P32519 whole entry): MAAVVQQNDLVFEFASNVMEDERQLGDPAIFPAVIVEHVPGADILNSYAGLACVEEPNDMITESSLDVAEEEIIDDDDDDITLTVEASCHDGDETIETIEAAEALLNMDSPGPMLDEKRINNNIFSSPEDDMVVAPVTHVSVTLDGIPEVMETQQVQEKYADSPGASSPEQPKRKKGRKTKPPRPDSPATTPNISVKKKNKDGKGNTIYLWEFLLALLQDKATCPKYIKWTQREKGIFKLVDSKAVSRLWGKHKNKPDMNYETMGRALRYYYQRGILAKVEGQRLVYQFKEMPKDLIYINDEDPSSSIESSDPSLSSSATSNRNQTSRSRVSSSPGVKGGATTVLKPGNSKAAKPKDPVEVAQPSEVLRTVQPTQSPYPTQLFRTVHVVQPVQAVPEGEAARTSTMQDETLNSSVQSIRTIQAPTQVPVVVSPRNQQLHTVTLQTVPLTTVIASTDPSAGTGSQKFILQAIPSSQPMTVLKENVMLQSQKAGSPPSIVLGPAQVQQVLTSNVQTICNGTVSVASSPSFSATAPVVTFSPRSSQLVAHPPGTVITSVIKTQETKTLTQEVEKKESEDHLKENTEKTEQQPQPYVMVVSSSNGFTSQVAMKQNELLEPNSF
In short: as §1

EHF = biological target: T5, EHF (Homo sapiens, UniProt Q9NZC4 1-300); conditions: protein: recombinant; tags: N-terminal GST; dsDNA, one strand shown
T5 sequence: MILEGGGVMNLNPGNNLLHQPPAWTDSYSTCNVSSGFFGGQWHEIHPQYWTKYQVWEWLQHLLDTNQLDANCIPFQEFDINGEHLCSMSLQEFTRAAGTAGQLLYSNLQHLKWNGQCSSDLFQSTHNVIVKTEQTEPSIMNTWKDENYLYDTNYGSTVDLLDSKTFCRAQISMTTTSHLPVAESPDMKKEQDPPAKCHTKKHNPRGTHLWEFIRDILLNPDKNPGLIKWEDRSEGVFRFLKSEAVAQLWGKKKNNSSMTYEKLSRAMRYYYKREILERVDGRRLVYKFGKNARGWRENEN
In short: as §1

SPI1 = SPI1 (Homo sapiens, UniProt P17947 1-270); conditions: protein: recombinant; tags: N-terminal GST; dsDNA, one strand shown
In short: as §1

SPIB = SPIB (Homo sapiens, UniProt Q01892 1-262); conditions: protein: recombinant; tags: N-terminal GST; dsDNA, one strand shown
Chain of SPIB (Q01892 whole entry): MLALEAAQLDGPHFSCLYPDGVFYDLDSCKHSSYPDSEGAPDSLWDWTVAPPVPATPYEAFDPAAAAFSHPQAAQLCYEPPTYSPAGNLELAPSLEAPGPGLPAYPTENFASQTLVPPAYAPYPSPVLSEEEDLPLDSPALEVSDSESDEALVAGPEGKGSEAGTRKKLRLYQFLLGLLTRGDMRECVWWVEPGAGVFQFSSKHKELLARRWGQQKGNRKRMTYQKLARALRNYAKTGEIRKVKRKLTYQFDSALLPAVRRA
In short: as §1

ELK3 = biological target: T6, ELK3 (Homo sapiens, UniProt P41970 1-407); conditions: protein: recombinant; tags: N-terminal GST; dsDNA, one strand shown
T6 sequence: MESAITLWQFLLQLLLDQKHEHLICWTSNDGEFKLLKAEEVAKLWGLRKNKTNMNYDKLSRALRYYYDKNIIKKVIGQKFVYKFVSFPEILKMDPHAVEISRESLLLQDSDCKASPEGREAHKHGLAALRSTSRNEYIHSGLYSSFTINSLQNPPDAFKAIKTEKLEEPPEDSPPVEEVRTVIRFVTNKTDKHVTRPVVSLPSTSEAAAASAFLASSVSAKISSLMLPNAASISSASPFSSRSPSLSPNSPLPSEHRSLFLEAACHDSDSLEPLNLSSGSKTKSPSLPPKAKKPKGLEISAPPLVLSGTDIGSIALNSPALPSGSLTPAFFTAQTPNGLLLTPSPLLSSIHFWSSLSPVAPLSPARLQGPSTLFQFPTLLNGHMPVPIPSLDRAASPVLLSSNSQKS
In short: as §1

FEV = biological target: T7, FEV (Homo sapiens, UniProt Q99581 1-238); conditions: protein: recombinant; tags: N-terminal GST; dsDNA, one strand shown
T7 sequence: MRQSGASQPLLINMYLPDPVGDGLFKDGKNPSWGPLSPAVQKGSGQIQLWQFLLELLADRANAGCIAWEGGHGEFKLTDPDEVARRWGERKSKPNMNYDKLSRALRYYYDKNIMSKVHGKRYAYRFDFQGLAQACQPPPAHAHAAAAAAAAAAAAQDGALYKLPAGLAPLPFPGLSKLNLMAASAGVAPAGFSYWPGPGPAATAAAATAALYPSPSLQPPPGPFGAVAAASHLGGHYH
In short: as §1

ETV5 = ETV5 (Homo sapiens, UniProt P41161 1-510); conditions: protein: recombinant; tags: N-terminal GST; dsDNA, one strand shown
Chain of ETV5 (P41161 whole entry): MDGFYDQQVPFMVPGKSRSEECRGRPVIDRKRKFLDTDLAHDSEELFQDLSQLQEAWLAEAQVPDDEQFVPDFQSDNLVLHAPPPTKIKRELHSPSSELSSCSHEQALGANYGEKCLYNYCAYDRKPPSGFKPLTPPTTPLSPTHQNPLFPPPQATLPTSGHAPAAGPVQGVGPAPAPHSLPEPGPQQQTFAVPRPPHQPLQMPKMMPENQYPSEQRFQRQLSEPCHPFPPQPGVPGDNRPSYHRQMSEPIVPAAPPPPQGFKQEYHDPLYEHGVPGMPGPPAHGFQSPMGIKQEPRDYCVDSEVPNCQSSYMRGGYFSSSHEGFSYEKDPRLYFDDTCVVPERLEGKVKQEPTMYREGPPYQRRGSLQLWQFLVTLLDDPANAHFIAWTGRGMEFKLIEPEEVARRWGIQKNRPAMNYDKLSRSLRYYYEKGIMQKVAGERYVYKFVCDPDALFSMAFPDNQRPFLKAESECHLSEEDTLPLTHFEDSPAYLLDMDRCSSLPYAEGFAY
In short: as §1

HSF1 = HSF1 (Homo sapiens, UniProt Q00613 1-529); conditions: protein: recombinant; tags: N-terminal GST; chain copies: 3; dsDNA, one strand shown
Chain of HSF1 (Q00613 whole entry): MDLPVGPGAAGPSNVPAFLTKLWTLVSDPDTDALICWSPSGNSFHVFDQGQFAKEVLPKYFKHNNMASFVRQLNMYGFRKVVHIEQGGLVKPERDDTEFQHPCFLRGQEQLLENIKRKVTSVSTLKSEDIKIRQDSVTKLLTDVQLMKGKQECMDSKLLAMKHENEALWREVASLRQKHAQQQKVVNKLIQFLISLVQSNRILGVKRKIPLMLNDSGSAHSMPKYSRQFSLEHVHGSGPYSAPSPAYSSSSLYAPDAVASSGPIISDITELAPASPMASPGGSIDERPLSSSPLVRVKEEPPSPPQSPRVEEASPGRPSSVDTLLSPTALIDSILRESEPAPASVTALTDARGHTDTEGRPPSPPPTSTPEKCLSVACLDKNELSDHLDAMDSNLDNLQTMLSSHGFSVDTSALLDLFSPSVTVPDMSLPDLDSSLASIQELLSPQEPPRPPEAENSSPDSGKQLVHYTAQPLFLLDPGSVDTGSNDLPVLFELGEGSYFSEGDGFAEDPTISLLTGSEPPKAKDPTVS
In short: as §1

SPIC = biological target: T8, SPIC (Homo sapiens, UniProt Q8N5J4 1-248); conditions: protein: recombinant; tags: N-terminal GST; dsDNA, one strand shown
T8 sequence: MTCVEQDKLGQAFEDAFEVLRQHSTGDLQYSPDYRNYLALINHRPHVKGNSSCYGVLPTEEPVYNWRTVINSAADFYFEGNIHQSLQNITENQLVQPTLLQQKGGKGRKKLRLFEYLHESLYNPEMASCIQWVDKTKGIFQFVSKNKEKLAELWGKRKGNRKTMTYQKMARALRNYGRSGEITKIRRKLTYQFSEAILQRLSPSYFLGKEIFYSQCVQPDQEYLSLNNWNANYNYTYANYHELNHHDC
In short: as §1

ELF4 = ELF4 (Homo sapiens, UniProt Q99607 1-663); conditions: protein: recombinant; tags: N-terminal GST; dsDNA, one strand shown
Chain of ELF4 (Q99607 whole entry): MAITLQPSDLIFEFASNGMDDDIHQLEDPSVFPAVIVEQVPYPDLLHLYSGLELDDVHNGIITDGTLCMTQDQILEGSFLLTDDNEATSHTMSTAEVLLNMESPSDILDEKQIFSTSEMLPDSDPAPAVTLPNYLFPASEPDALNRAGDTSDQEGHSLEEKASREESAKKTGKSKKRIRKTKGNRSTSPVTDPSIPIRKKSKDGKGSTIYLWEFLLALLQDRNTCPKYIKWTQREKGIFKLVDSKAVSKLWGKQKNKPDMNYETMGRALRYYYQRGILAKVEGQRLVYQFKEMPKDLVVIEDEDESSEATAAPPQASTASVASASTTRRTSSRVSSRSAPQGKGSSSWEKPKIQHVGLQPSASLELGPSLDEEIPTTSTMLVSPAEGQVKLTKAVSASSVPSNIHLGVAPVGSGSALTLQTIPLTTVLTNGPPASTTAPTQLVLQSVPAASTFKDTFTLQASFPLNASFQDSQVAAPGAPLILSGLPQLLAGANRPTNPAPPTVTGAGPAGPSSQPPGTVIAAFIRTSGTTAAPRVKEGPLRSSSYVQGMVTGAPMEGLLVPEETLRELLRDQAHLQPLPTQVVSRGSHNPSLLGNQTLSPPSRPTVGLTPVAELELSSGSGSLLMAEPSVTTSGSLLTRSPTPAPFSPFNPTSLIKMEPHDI
In short: as §1

ELK4 = biological target: T9, ELK4 (Homo sapiens, UniProt P28324-2 1-405); conditions: protein: recombinant; tags: N-terminal GST; dsDNA, one strand shown
T9 sequence: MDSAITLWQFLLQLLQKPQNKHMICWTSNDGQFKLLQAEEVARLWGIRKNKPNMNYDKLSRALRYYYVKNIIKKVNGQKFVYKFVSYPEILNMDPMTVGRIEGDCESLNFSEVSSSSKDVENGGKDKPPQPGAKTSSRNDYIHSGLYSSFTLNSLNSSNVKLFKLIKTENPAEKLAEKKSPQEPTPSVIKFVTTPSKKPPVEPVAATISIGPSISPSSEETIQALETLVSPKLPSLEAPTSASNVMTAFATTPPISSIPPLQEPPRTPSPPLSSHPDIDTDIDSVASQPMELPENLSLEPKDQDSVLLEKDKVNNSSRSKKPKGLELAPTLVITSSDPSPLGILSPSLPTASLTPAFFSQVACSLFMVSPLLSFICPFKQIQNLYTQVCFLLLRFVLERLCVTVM
In short: as §1

ETV2 = biological target: T10, ETV2 (Homo sapiens, UniProt O00321 1-342); conditions: protein: recombinant; tags: N-terminal GST; dsDNA, one strand shown
T10 sequence: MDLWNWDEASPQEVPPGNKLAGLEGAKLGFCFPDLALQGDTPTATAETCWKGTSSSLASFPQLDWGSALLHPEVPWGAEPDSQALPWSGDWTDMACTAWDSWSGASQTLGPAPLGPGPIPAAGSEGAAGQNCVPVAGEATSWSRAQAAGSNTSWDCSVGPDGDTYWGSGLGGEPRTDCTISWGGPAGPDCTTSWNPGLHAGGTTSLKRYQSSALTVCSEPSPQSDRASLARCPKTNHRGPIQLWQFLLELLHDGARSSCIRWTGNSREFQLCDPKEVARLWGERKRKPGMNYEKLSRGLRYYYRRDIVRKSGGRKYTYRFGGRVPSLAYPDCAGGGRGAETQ
In short: as §1

ELF3 = biological target: T11, ELF3 (Homo sapiens, UniProt P78545 1-371); conditions: protein: recombinant; tags: N-terminal GST; dsDNA, one strand shown
T11 sequence: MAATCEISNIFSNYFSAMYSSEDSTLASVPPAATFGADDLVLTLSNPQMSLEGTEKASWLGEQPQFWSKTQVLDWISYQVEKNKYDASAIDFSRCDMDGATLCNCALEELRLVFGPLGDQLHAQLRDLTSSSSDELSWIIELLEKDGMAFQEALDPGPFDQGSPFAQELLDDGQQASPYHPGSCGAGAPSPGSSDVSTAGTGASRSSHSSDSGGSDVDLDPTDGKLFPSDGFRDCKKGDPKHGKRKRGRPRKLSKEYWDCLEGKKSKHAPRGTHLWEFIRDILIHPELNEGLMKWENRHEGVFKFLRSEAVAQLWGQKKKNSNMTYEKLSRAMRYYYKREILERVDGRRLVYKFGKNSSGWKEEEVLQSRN
In short: as §1

CRX = CRX (Homo sapiens, UniProt O43186 1-299); conditions: protein: recombinant; tags: N-terminal GST; dsDNA, one strand shown
Chain of CRX (O43186 whole entry): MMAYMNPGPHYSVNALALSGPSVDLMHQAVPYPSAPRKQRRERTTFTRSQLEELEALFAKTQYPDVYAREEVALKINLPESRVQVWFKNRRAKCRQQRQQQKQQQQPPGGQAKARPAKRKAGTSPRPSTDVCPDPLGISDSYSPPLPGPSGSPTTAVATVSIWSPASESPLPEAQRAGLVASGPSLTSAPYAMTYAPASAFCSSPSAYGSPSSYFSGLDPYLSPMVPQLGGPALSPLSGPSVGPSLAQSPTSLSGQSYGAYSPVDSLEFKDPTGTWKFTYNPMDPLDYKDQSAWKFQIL
In short: as §1

ETV1 = ETV1 (Homo sapiens, UniProt P50549 1-477); conditions: protein: recombinant; tags: N-terminal GST; dsDNA, one strand shown
Chain of ETV1 (P50549 whole entry): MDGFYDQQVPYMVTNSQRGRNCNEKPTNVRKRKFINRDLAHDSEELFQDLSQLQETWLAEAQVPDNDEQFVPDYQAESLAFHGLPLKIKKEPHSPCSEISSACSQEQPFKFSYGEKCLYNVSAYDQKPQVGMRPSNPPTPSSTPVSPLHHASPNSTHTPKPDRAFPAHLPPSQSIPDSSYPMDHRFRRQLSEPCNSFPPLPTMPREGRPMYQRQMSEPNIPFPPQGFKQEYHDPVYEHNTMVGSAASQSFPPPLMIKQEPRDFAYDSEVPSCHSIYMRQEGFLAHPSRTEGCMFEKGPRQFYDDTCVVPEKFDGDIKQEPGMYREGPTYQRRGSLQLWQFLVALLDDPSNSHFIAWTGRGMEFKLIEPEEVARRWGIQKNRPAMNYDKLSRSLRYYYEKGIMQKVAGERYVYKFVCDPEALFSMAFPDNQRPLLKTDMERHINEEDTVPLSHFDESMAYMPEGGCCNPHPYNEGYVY
In short: as §1

Sequence: TCTCTT
- binding signal (FLI1): 1.52 fold enrichment (6-mer frequency, TF over GST control)
- binding signal (ELK1): 1.34 fold enrichment (6-mer frequency, TF over GST control)
- binding signal (GABPA): 1.45 fold enrichment (6-mer frequency, TF over GST control)
- binding signal (ERG): 1.27 fold enrichment (6-mer frequency, TF over GST control)
- binding signal (ELF1): 1.47 fold enrichment (6-mer frequency, TF over GST control)
- binding signal (EHF): 1.41 fold enrichment (6-mer frequency, TF over GST control)
- binding signal (SPI1): 1.32 fold enrichment (6-mer frequency, TF over GST control)
- binding signal (SPIB): 1.38 fold enrichment (6-mer frequency, TF over GST control)
- binding signal (ELK3): 1.31 fold enrichment (6-mer frequency, TF over GST control)
- binding signal (FEV): 1.41 fold enrichment (6-mer frequency, TF over GST control)
- binding signal (ETV5): 1.39 fold enrichment (6-mer frequency, TF over GST control)
- binding signal (HSF1): 1.39 fold enrichment (6-mer frequency, TF over GST control)
- binding signal (SPIC): 1.34 fold enrichment (6-mer frequency, TF over GST control)
- binding signal (ELF4): 1.34 fold enrichment (6-mer frequency, TF over GST control)
- binding signal (ELK4): 1.49 fold enrichment (6-mer frequency, TF over GST control)
- binding signal (ETV2): 1.37 fold enrichment (6-mer frequency, TF over GST control)
- binding signal (ELF3): 1.28 fold enrichment (6-mer frequency, TF over GST control)
- binding signal (CRX): 1.58 fold enrichment (6-mer frequency, TF over GST control)
- binding signal (ETV1): 1.42 fold enrichment (6-mer frequency, TF over GST control)
